Compound activity: PubChem BioAssay, Broad Institute
aSyn UTR act = Activators via SNCA 5'UTR binding, MLPCN; 7.1% of 300,000 active; activity score, % (tested at 7.5 µM), hits read low; alpha-synuclein 5'UTR reporter, activators screen; AID 1814; in the data active means activity score below about -60%
Starred values were filed as active, the others as inactive. Only a sample is shown.

SMILES	aSyn UTR act
CCNC(=O)c1sc(-c2ccccc2)nc1C	-66.2*
O=[N+]([O-])c1ccc(N2CCc3ccccc3C2)cc1	-117.4*
O=C(CCSc1ccccc1)N1CCOCC1	-88.6*
CC1CCN(c2nc3ccc(C(=O)N4CCN(Cc5ccccc5)CC4)cc3s2)CC1	-136.8*
O=C(/C=C/c1ccc(F)cc1)NC(=S)N1CCN(c2ccccn2)CC1	-84.6*
Cc1ccc(Nc2nc(N)nc(CSC(=S)N3CCOCC3)n2)c(C)c1	-93.4*
Clc1ccccc1CONc1ncnc2nonc12	-91.1*
O=C(Oc1ccc2ccccc2c1Cl)N1CCCC1	-78.8*
O=[N+]([O-])c1cccc(/C=N/Nc2ccccn2)c1	-229.7*
COc1ccc(OC(=O)c2ccc(Cl)cc2)c(C(C)=O)c1	-77.6*
Cc1ccc2nc(CSc3nc(C)cc(C)c3C#N)[nH]c2c1	-69.7*
Cc1cc(C)cc(NC(=S)N=Nc2c(O)n(C)c3ccc(S(=O)(=O)N4CCOCC4)cc23)c1	63.4
O=C(CSc1nnc(-c2ccccn2)o1)Nc1cccc(Cl)c1	-194.0*
Cc1ccc(Cn2ccc(=O)c(Cc3c(Cl)cccc3Cl)c2C)cc1	51.0
c1ccc2c(c1)CCN(c1nc3ccccc3n3cnnc13)C2	-122.0*
Cc1cc(CNC(=O)COc2ccccc2F)c2ccccc2n1	-95.6*
CC(=O)c1c(C)[nH]c(C(=O)OCc2ccc(Br)cc2)c1C	-74.4*
COCCCC1CCN(C(=O)c2cc(COc3cc(C)ccc3C)on2)CC1	-179.5*
Cc1nc2ccc(NC(=O)CCC3CCCC3)cc2s1	-143.5*
O=C(/C=C/c1cccc([N+](=O)[O-])c1)c1cccs1	-77.4*
Cc1ccc(-c2csc(NC(=O)CSC3=NCCS3)n2)cc1	-98.9*
CC(/C=C1\SC(=Nc2cccnc2)NC1=O)=C\c1ccccc1	-113.1*
O=C(Nc1ccc(NC(=O)c2cccnc2Cl)cc1)c1cccc(Cl)c1	-102.0*
O=C(Nc1ccc(N2CCCCC2)cc1)c1cccnc1	-148.9*
CC(OC(=O)c1ccc2c(c1)OCCO2)C(=O)c1ccccc1 (configuration not stated)	-133.1*
SMILES	aSyn UTR act
Cc1ccc(SSc2cc(C)ccc2N)c(N)c1	-202.9*
COC(=O)/C=C1\C(=O)N(c2nc3ccccc3s2)C(=S)N1c1ccc(F)cc1	-174.7*
COC(=O)c1ccccc1NC(=O)c1ccc2c(c1)CC(C)O2 (configuration not stated)	-64.9*
Cc1ccc(/C=N/Nc2nc(C(C)(C)C)cs2)o1	-122.9*
Cc1nc2ccc(NC(=O)c3cccs3)cc2s1	-131.6*
O=C(c1cccs1)N1CCN(c2nc3c(F)cc(F)cc3s2)CC1	-78.3*
COCn1c(-c2ccc(OC)cc2)nc2ccccc21	-191.9*
Cc1cc(C2=NNC(=NC3CC3)SC2)c(C)n1-c1ccccc1F	99.4
Cc1ccc(OCCCSc2ncccn2)cc1C	-103.9*
OC1CCCN(C(=S)Nc2ccc(SC(F)F)cc2)C1 (configuration not stated)	-68.3*
COc1ccccc1Nc1ccc([N+](=O)[O-])cn1	-73.8*
COC(=O)c1sccc1NC(=O)COc1ccccc1Cl	-132.0*
Cc1ccsc1C(=O)NCCc1nnc2ccccn12	-77.9*
Cc1cc(/C=C2/C(=O)NN(c3ccccc3)C2=O)c(C)n1-c1ccc(O)cc1	-138.2*
COc1ccc(-c2oc3ccc(N4CCOCC4)cc3c2C#Cc2ccc(N)cc2)cc1	-91.6*
CCOC(=O)C1CCN(C(=O)CCCOc2ccccc2)CC1	-120.5*
CC(C)(C)c1ccc(C(=O)N2CCCCCC2=O)cc1	90.7
NC(=O)c1ccsc1NC(=O)c1ccc(S(=O)(=O)N2CCCCC2)cc1	-96.0*
Cc1cccc(C)c1OCc1cc(C(=O)N2CCC(c3ccccc3)CC2)no1	-79.8*
Oc1ccc(-c2csc(-c3c[nH]c4ccccc34)n2)c(O)c1	-323.1*
Oc1ccc(N=C/C=C/c2ccc(Br)cc2)cc1-c1nc2ccccc2s1	-106.9*
CCOC(=O)c1c(C)[nH]c(C(=O)COC(=O)C2(C)CC2(Cl)Cl)c1C (configuration not stated)	-170.9*
O=C(CSc1nc(-c2ccc(F)cc2)cs1)N1CCOCC1	-119.1*
CC(=O)N1N=C(c2ccc(C)cc2)OC1c1ccc(C)cc1 (configuration not stated)	-129.0*
O=C(NCSc1ccccc1)c1ccccc1	-94.0*
SMILES	aSyn UTR act
Cc1cnn(C(=S)NCCc2ccccc2)c1	-136.0*
CCOC(=O)Nc1nc(-c2ccc(Cl)cc2Cl)cs1	-97.1*
Cc1cc(O)ccc1N/C=C(\C#N)c1nc2ccccc2o1	-141.1*
CN(C)/C=C/C(=O)c1cnc(-c2cccc(Cl)c2)s1	-145.9*
CC1CCC/C(=C\Nc2ccc(C(=O)O)cc2)C1=O (configuration not stated)	-120.5*
Cc1ccc2nc(-c3ccc(N)cc3)sc2c1	90.0
N/C(=N\OC(=O)COc1ccc(Br)cc1Cl)c1cccnc1	-154.5*
Cc1cccc(/C(N)=N/OC(=O)c2cccs2)c1	-105.5*
CNc1nnc(-c2cccc(N(C)C)c2)s1	-94.2*
O=C(Oc1ccc(Cl)cc1)N1CCCCC1	-110.4*
O=C(CCN1C(=O)/C(=C/c2ccccc2)SC1=S)N1CCCCCC1	-62.4*
COc1cc(C(=O)Nc2cc3c(cc2N2CCCCC2)n(C)c(=O)n3C)cc(OC)c1OC	-79.2*
CN(C)S(=O)(=O)Oc1cccc(C(=O)Nc2cccc(Cl)c2)c1	-169.5*
C(=C\c1ccco1)/c1nc2ccccc2[nH]1	-140.6*
c1cncc(-c2noc(CC3CCCCC3)n2)c1	-87.3*
Cc1cccc(C)c1NS(=O)(=O)c1ccc(-c2cnc(C3CC3)o2)cc1	102.7
Cc1nc2ccc(-c3nc4ccccc4o3)cc2[nH]1	-73.4*
O=[N+]([O-])c1ccccc1-c1ccc(C(=S)N2CCCC2)o1	-132.0*
CC1=Nc2ccccc2/C1=C/c1sc(=N)n(-c2nccs2)c1O	62.5
CCOc1ccc(N(CC(=O)Nc2ccccc2OC)S(=O)(=O)c2ccccc2)cc1	123.4
CCCCOc1ccc(C(=O)Nc2cccc(C)n2)cc1	-67.8*
CC(C)C(=O)Nc1ccc2nn(-c3ccc(F)cc3)nc2c1	-71.1*
Cc1cc(C(=O)Nc2ccc(N3CCOCC3)c(Cl)c2)c(C)o1	-179.6*
NS(=O)(=O)c1ccc(Sc2nc3ccccc3s2)c([N+](=O)[O-])c1	66.6
Cc1nc2cc(-c3cccs3)[nH]n2c(=O)c1C	-107.9*
SMILES	aSyn UTR act
Cc1cc(C(c2nnnn2Cc2ccccc2)N2CCOCC2)c(C)n1-c1ccc2c(c1)OCO2 (configuration not stated)	-314.9*
CCOc1ccc(NC(=O)c2cc3ccccc3cc2O)cc1	-201.0*
C/C(=N\OC(=O)c1ccc(F)cc1)c1sc(-c2ccc(Cl)cc2)nc1C	-211.0*
Cc1ccc(-n2nc(C)c3c(C)cc(=O)[nH]c32)cc1	-68.7*
CC(C)(C)Nc1nc(N2CCCC2)nc(N2CCCC2)n1	68.4
COC(=O)c1sccc1NC(=O)COc1ccc(F)cc1Cl	-98.6*
COCCCNCCCCOc1ccc(OCc2ccccc2)cc1	-69.2*
CC(=O)N(C)c1nc(-c2ccc(Cl)cc2)cs1	-116.5*
CCCC(=O)c1ccc(N2CCC(C)CC2)c(F)c1	-82.9*
O=C1c2ccsc2SCCN1Cc1ccccc1	-65.0*
O=C(NNC(=O)c1cccnc1SCc1cccc([N+](=O)[O-])c1)c1ccccn1	102.8
Cc1ccc(Nc2nc(N)nc(CSC(=S)N3CCOCC3)n2)cc1	-127.3*
CCc1ccc(-c2cc(N)n(-c3ccccc3)n2)cc1	-121.0*
CN(C)c1ccc(-c2nn3c(-c4ccccc4Cl)nnc3s2)cc1	82.3
c1ccc(-c2nc(-c3cccnc3)n[nH]2)cc1	-85.4*
O=C(COc1cccc2c1CCNC2=O)Nc1cccc(C(F)(F)F)c1	-84.4*
